Screening data from PubChem BioAssay.
PI5P4Ka inh: inhibitors of human PI5P4K alpha. AID 652105. P48426. max response, %. 1.2% of 330,000 active. PI5P4Kalpha enzyme, ADP-Glo luminescence, 60 min; hits give low values; active = max response of -50% or lower; inconclusive = between -30% and -50%; inactive = -30% or higher; note: value at the top dose of about 77 µM; % is set by controls: 0 for no effect and ±100 for the full control effect
Target sequence (P48426 whole entry, looked up): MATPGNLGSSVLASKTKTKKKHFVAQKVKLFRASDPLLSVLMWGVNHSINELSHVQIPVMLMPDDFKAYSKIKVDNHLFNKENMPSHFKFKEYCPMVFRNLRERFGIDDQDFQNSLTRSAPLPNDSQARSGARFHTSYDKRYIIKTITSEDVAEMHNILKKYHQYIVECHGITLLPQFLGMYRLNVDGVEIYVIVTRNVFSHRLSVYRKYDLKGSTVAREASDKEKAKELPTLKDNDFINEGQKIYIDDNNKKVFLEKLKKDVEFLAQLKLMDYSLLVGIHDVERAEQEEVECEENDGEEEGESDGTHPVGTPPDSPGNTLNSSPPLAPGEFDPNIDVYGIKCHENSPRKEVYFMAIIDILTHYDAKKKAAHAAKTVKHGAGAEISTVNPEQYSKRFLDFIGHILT
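Single end-point luminescence (ADP-Glo) quantified ADP from PI5P4Kalpha turnover; ATP 5 microM final, 1 h at RT, 0.1% CHAPS and 0.28 mM EGTA in HEPES pH 7.4.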
HP1b chromo inh: HP1-beta chromodomain-methylated histone interaction inhibition | P83916 | AlphaScreen HP1-beta / biotin-H3K9me3 peptide binding | AID 540317 | Potency, µM (top dose mostly 114 µM), without a hit: at the top dose activity change, negative = inhibition, most hits filed as inhibitors | 0.56% of 390,000 active; note: potency is the fitted concentration of half-maximal effect; nearly all actives have a fitted effect of over 70% in size
Target sequence (P83916 whole entry, looked up): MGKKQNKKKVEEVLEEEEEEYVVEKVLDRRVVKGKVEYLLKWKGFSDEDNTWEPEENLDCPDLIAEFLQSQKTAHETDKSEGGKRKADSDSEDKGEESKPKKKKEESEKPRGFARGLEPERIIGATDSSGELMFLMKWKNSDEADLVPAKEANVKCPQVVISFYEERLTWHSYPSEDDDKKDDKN
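HP1-beta protein (50 nM final) preincubated 30 min at room temperature with biotinylated H3(1-18)K9me3 peptide (50 nM) in PBS pH 7.4, 0.01% Tween-20, then compound added for 30 min. AlphaScreen streptavidin donor/nickel chelate acceptor beads (10 ug/mL final), 30 min dark, luminescence read.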
G9a inh: inhibitors of human histone lysine methyltransferase G9a | Q96KQ7 | G9a H3K9 monomethylation, AlphaScreen, 2 h | Potency, µM (titrated, usually from 102 µM), without a hit: top-dose activity, negative = inhibition, actives largely listed as inhibitors | 8.8% of 350,000 active; note: potency is the fitted concentration of half-maximal effect; % is set by controls: 0 for no effect and ±100 for the full control effect; nearly all actives have a fitted effect of over 75% in size
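Signal arises when biotinylated H3K9 peptide, once monomethylated, bridges streptavidin donor and antibody-captured acceptor beads. Enzyme at 20 nM was preincubated 15 min with test compounds; peptide 500 nM and SAM 20 uM then reacted for 2 h.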
BAZ2B inh: blocks human BAZ2B; Q9UIF8; 4.4% of 360,000 active; AlphaScreen BAZ2B-H3K14Ac peptide displacement; AID 504333; Potency, µM (titrated, usually from 114 µM), for the others: at the top dose activity change, negative = inhibition, most hits filed as inhibitors; note: potency is the fitted concentration of half-maximal effect; % is set by controls: 0 for no effect and ±100 for the full control effect; nearly all actives have a fitted effect of over 60% in size
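In this displacement format the biotinylated H3(5-23) peptide acetylated at Lys14 serves as ligand at 50 nM, with BAZ2B at 50 nM in PBS pH 7.4 containing 0.01% Tween-20. Donor and acceptor beads are 10 ug/mL final.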
L3MBTL1 inh: inhibitors of human L3MBTL1 | 0.66% of 230,000 active | Potency, µM (doses to about 57.1 µM), without a hit: at the highest dose activity, negative = inhibition, hits mostly inhibitors | AlphaScreen L3MBTL1–H3K9me1 peptide binding | Q9Y468; note: potency is the fitted concentration of half-maximal effect; % is set by controls: 0 for no effect and ±100 for the full control effect; nearly all actives have a fitted effect of over 60% in size
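Displacement of a biotinylated histone H3(1-15) peptide monomethylated at Lys9 (75 nM) from L3MBTL1 (50 nM) was measured by AlphaScreen after a 30 min room-temperature compound incubation; cefsulodin titration served as intraplate control.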
JMJD2A Tudor inh: blocks the human JMJD2A Tudor domain. AlphaScreen JMJD2A-Tudor / H3K4me3 peptide binding. Potency, µM (titrated, usually from 114 µM), for the others: top-dose activity change, negative = inhibition, most hits filed as inhibitors. 4.4% of 390,000 active. AID 504339; note: potency is the fitted concentration of half-maximal effect; % is set by controls: 0 for no effect and ±100 for the full control effect; nearly all actives have a fitted effect of over 50% in size
Starred values were filed as active, the others as inactive; u = inconclusive; x = no result shown; ! = not active in a repeat; [ ] = dose if it differs, or a comment. Hits are enriched below; roughly 11% of the tested compounds scored in any of these assays. Unless noted, calls come from the whole dose curve; as a rule, active = well fitted inhibition curve with a large enough effect; inconclusive = small, poorly fitted or top-dose-only effect; inactive = no such curve, though single readings can be large or run the other way.

SMILES	PI5P4Ka inh	HP1b chromo inh	G9a inh	BAZ2B inh	L3MBTL1 inh	JMJD2A Tudor inh
O=C(COC(=O)c1ccc(OC(F)(F)F)cc1)Nc1ncccn1	0	-13%	x	x	-8%	56µM*
COc1ccc(-n2c(=O)c3c4c(sc3n3c(=S)[nH]nc23)COC(C(C)C)C4)cc1 (configuration not stated)	-16	6%	8.9µM*	-5%	2%	u
Cc1ccc(CNC(=O)c2ccc3c(c2)N(Cc2cccc(C)c2)C(=O)CS3)cc1	x	28%	3%[59 µM]	0%	x	-1%
Cc1ccc(C(=O)Nc2ccccc2C(=O)O)cc1S(=O)(=O)N1CCCCCC1	x	52%	8%[59 µM]	4%	x	-9%
CCn1c(SCC(=O)N/N=C(\C)c2ccncc2)nnc1-c1ccccc1	7	20%	3%[0.501 µM]	6%	12%	-3%
O=c1c(CCc2ccccc2)nc2cnc(N3CCNCC3)nc2n1Cc1ccc(F)cc1	x	x	2%[12.7 µM]	x	x	x
COc1cccc(-c2nc(-c3ccccc3)c(-c3ccccc3)[nH]2)c1OCC(=O)O	-8	u	-18%[59 µM]	u	-4%	-31%
Cc1ccc(NS(=O)(=O)c2ccc3[nH]c4c(c3c2)CCCC4)c(C)c1	x	u	16µM*	40µM*	x	28µM*
COc1cc(C2c3c(n[nH]c3C)C(=O)N2c2ccc(C)cc2)ccc1O (configuration not stated)	1	46%	50µM*	-6%	1%	35%
CCc1cccc(NC(=O)Cn2c(C(=O)OC)cc3occc32)c1	x	-9%	-2%[59 µM]	-14%	x	-20%
CCOC(=O)C(=O)c1csc(NC(=O)CCSc2ccc(C)cc2)n1	3	24%	71µM*	x	x	-16%
Cc1cccc(C)c1NC(=O)COC(=O)CCC(=O)c1cccs1	-7	u	54%	-4%	x	8%[57.1 µM]
CCOc1ccc(Nc2oc(-c3ccc(COc4ccccc4C)o3)nc2C#N)cc1	x	30%	-34%[59 µM]	u	x	-28%
Cc1ccc(NC(=O)Cn2c(=O)c3ccc(Cl)cc3n3nncc23)cc1	x	31%	4%[59 µM]	4%	x	-15%
Cn1c2cc(Br)sc2c2cnn(Cc3c(F)cccc3F)c(=O)c21	x	x	-31%[12.7 µM]	8%	-8%	x
Clc1ccc(OCc2nnc(SCCN3CCCCC3)n2Cc2ccco2)cc1	-4	13%	u	89µM*	x	u
CCOC(=O)/C(=N\Nc1cc(C(F)(F)F)ccc1Cl)N(CC)CC	x	7%	3.5µM*	u	x	-30%
C/C(CC(=O)Nc1ccc2c(c1)OCCO2)=N\NC(=O)c1cccc(O)c1	1	5%	20%	-2%	x	-21%
COc1ccc(-c2cnnc(N/N=C/c3ccc(C)o3)n2)cc1	-17	-21%	22%	-3%	-7%	14µM*
O=C(O)c1ccccc1N=Nc1c(O)[nH]c2ccc([N+](=O)[O-])cc12	-26	71µM*	25µM*	50µM*	x	u
COc1cc(-c2nnc(SC/C=C/c3ccccc3)n2N)cc(OC)c1OC	13	12%	-2%[12.7 µM]	-3%	-7%	-2%
O=[N+]([O-])c1c(Nc2ccc(O)cc2)cc(Cl)c2nonc12	-24	-16%	32µM*	u	x	u
Cc1nn(-c2ccccc2)c2sc(C(=O)Nc3cccc(O)c3)cc12	x	20%	-2%[59 µM]	-17%	x	-14%
O=C(O)Cc1ccc(NC(=O)c2ccc3c(c2)C(=O)N(Cc2ccco2)C3=O)cc1	-22	-29%	u	-12%	x	35µM*
CCOC(=O)CSc1nnc(Cc2ccc(OC)cc2)n1-c1ccccc1	x	34%	7.9µM*	8%	x	45µM*
SMILES	PI5P4Ka inh	HP1b chromo inh	G9a inh	BAZ2B inh	L3MBTL1 inh	JMJD2A Tudor inh
CC(NS(C)(=O)=O)C(c1cccs1)N1CCN(c2ccc(F)cc2)CC1 (configuration not stated)	x	2%	-11%[59 µM]	-8%	-1%	-27%
O=S(=O)(c1ccc(C(F)(F)F)cc1)N1CCN(S(=O)(=O)c2ccc3c(c2)OCCO3)CC1	x	x	x	x	x	-14%
CC(C)(C)c1ccc(OCCCn2ccnc2)cc1	13	u	22µM*	50µM*	-7%	25µM*
O=C(NCc1ccccc1F)C1CCCN(S(=O)(=O)c2ccc(-n3cnnn3)cc2)C1 (configuration not stated)	5	36%	-1%	3%	x	-6%
COc1cc(C2NC(=O)C(C#N)=C(S)N2c2ccccc2)ccc1OC(C)C (configuration not stated)	-21	35%	u	5%	16%	-13%
CCCCc1nc(N2CCOCC2)c(C#N)c2c1COC(C)(C)C2	21	51%	-2%[12.7 µM]	15%	4%[11.4 µM]	21%
CCOC(=O)CSc1c(-c2ccc(Cl)cc2)[nH]c2ccccc12	u	3%	-12%[59 µM]	9%	7%	22µM*
CCOC(=O)Cc1csc(NC(=O)NC2(C(F)(F)F)Oc3ccc(Cl)cc3O2)n1 (configuration not stated)	-15	7%	25µM*	-7%	x	u
O=C(CCN1CCCC1Cc1ccccc1)c1ccc2c(c1)OCCO2 (configuration not stated)	0	u	2.8µM*	u	x	89µM*
COc1ccc(C2Nc3ccccc3C(=O)N2Cc2ccccc2)cc1COc1ccc(Cl)cc1Cl (configuration not stated)	x	x	3%[12.7 µM]	4%	7%	x
CCOc1cc(/C=C2\NC(=S)N(C)C2=O)ccc1OCc1ccc(C(=O)O)cc1	-5	25%	u	71µM*	x	u
Cc1ccc(NC(=O)CSc2c3c(nc4ccccc24)CCCC3)cc1F	x	23%	-7%[59 µM]	x	x	-19%
COc1cccc(-n2cc(-c3ccc(F)cc3)[nH]c2=S)c1	-29	14%	u	50µM*	x	45µM*
COc1ccc(C2C(C#N)=C(N)N3C(=C2C#N)Sc2ccccc23)cc1 (configuration not stated)	x	x	6.3µM*	0%	-2%	x
O=C1c2cc(CO)cc(O)c2C(=O)c2c(O[C@@H]3OC(CO)[C@@H](O)[C@@H](O)[C@@H]3O)cccc21 (some centres not stated)	-11	7%	x	x	x	-25%
